Cycloheximide cs – counter-screen hit for Shiga toxin inhibitors, cycloheximide; cell reporter, cycloheximide protein synthesis inhibition counterscreen; max response, %; actives 12% (n = 300,000); in the data active = max response mostly above about 13%, no sharp cut-off; inactive = mostly below about 14%; also: read at 38.3 µM for the half of the compounds with a filed dose; 0% is about no effect
Giardia FBPA inh – inhibitors of Giardia lamblia fructose-1,6-bisphosphate aldolase. A8B2U2. purified Giardia FBPA. Potency, µM (highest dose often 59.6 µM), inactives show at the highest dose activity, negative = inhibition, hits mostly inhibitors. actives 0.71% (n = 290,000). AID 2451; also: potency is read from the fitted curve at half-maximal effect; % is scaled to controls: 0 for no effect and ±100 for the full control effect; nearly all actives have a fitted effect of over 55% in size
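40 nM FBPA preincubated 10 min at RT with compound (up to 57.5 uM final), then substrate plus GAPDH/TPI/NAD/arsenate coupling and diaphorase/resazurin added. Fluorescence read after 20 min at RT, 525/598 nm.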
TbPYK inhibitor – T. brucei pyruvate kinase inhibition; Q57TT1; TbPYK enzyme, Kinase-Glo Plus ATP luminescence, 45 min; Potency, µM (highest dose often 76.8 µM), inactives show at the highest dose activity, negative = inhibition, actives largely listed as inhibitors; actives 0.12% (n = 410,000); AID 624173; also: potency is read from the fitted curve at half-maximal effect; % is scaled to controls: 0 for no effect and ±100 for the full control effect; nearly all actives have a fitted effect of over 50% in size
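Enzyme and substrate buffer are dispensed first and compound is pin-transferred. ADP at 130 uM final then starts the reaction, which runs 45 min at room temperature. Detection reagent is added for 10 min before luminescence is imaged.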
LmPK inhibitor – blocks Leishmania mexicana pyruvate kinase activity | Q27686 | purified LmPK, Kinase-Glo ATP luminescence, 1 h | Potency, µM (highest dose often 57.5 µM), without a hit: at the top dose activity change, negative = inhibition, usual class: inhibitors | actives 0.37% (n = 290,000); also: potency is read from the fitted curve at half-maximal effect; % is scaled to controls: 0 for no effect and ±100 for the full control effect
Target sequence (Q27686 whole entry, looked up): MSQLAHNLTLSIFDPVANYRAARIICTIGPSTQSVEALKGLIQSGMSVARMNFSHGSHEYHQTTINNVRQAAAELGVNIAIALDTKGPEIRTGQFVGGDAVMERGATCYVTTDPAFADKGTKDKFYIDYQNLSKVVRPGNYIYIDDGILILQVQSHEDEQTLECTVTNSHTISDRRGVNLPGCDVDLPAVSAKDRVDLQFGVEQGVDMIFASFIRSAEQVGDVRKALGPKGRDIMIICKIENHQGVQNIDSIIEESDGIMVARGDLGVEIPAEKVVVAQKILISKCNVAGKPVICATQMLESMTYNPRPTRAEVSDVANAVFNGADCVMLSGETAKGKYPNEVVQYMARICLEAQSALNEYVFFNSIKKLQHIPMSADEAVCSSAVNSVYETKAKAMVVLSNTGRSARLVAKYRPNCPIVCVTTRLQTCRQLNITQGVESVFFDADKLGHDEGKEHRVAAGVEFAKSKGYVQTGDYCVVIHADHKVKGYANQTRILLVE
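Pyruvate kinase activity monitored as ATP production (luciferase luminescence). Conditions: 0.1 nM enzyme, 0.5 mM PEP, 0.1 mM ADP, 1 h, RT; normalized against uninhibited and no-enzyme wells.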
Shiga toxin inh – inhibitors of Shiga toxin in Vero cells; Vero cells, Shiga toxin protein synthesis inhibition reporter; inhibition, % at 38.7 µM; actives 9.2% (n = 290,000); in the data active = inhibition mostly above about 28%, no sharp cut-off; inactive = mostly below about 43%; also: 0% is about no effect
RE007 growth inh – less growth of the S. pombe RE007 Vpr strain; Potency, µM (highest dose often 92.2 µM), for the others: top-dose activity change, negative = less growth, usual class: inhibitors; S. pombe RE007 Vpr strain, BacTiter-Glo ATP luminescence, 24 h; actives 0.21% (n = 360,000); active = well fitted falling curve with a large enough effect; inconclusive = small, poorly fitted or top-dose-only effect; inactive = no such curve, though single readings can be large or run the other way; also: potency is read from the fitted curve at half-maximal effect; % is scaled to controls: 0 for no effect and ±100 for the full control effect; nearly all actives have a fitted effect of over 50% in size
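Fission yeast RE007 carrying one integrated HIV-1 vpr copy, seeded at OD 0.01 in PMG+AL medium with 23 nL pinned compound. Grown 24 h at 30 degrees; viability read by BacTiter-Glo luminescence after 5 min.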
* = called active by the depositor; ? = inconclusive; nt = no result given; + = active, no number. Only a selection was taken, and hits are over-represented in it overall. Unless noted, calls follow the shape of the dose curve; as a rule, active = well fitted curve in the direction sought with a large enough effect; inconclusive = small, poorly fitted or top-dose-only effect, or another doubt; inactive = no such curve, though single readings can be large; an effect the other way counts as inactive or inconclusive.

SMILES	Cycloheximide cs	Giardia FBPA inh	TbPYK inhibitor	LmPK inhibitor	Shiga toxin inh	RE007 growth inh
Cc1ccc2nc(NC(=O)COC(=O)c3cccnc3)sc2c1	nt	nt	-3%	nt	nt	11%
O=C(N/N=C/c1cn(-c2ccccc2)nc1-c1cccs1)c1ccncc1	32*	0%	-3%	0%	50*	-8%
Cc1ccc(-n2nnnc2CNC(=O)c2ccccc2)cc1C	nt	nt	1%	nt	nt	nt
CC(C)CC(=O)NC(=S)Nc1ccc(NC(=O)c2ccco2)cc1	1	-4%	-5%	-1%	2	11%
CCC1=[N+](CC(=O)c2ccc(Br)cc2)CCn2c(C)ccc21	15*	-3%	5%	-4%	52*	-14%
Cc1cc(C(F)(F)F)c(C#N)c(SCC(=O)Nc2nc3ccccc3s2)n1	112*	-2%	-2%	-5%	163*	-10%
CCCOc1ccc(C2c3c(oc4ccccc4c3=O)C(=O)N2c2nc(C)c(C(=O)OCC)s2)cc1 (stereo not drawn)	nt	nt	-10%	nt	nt	nt
Cc1ccc(Cc2cn3cc(-c4ccccc4)nc3s2)cc1	nt	nt	-4%	nt	nt	nt
CC(NCCCOc1cccc2ccccc12)c1ccccc1 (stereo not drawn)	-6	?	14%	4%	nt	0%
O=C(CN1CCC(n2nnc3cc(C(F)(F)F)ccc32)CC1)Nc1ccc2c(c1)OCCO2	46*	0%	-3%	6%	91	?
COc1ccc(OC)c(S(=O)(=O)N/N=C\c2ccc3c(c2)OCO3)c1	44*	-12%	-2%	1%	73*	8%
COc1cc(/C=C2\C(=O)NC(=O)N(c3ccccc3)C2=O)cc(OC)c1O	-3	10µM*	?	-5%	3	6%
CC1CN=C(NCc2ccccc2)S1 (stereo not drawn)	16*	0%	8%	-3%	21	-11%
Cc1ccc(C(=O)NCCN2CCOCC2)cc1	13*	1%	0%	-1%	20	4%
COc1ccc(C)cc1NC(=O)NC(C)c1c(-n2cccc2)sc(C)c1C (stereo not drawn)	nt	nt	-3%	nt	nt	nt
CCCN(CC(=O)Nc1ccccc1C)C(=O)/C=C/c1ccc(OC)c(OC)c1	nt	nt	2%	nt	nt	9%
CCn1cc(C(=O)NC(=S)Nc2cccc(O)c2)cn1	28*	-12%	-5%	0%	58*	-14%
CC(=O)Nc1cc(NC(C)=O)cc(C(=O)N2CCCC3CCCCC32)c1 (stereo not drawn)	1	-17%	-10%	7%	-6	8%
O=C(Nc1scc(-c2ccc(Br)cc2)c1C(=O)O)c1ccccc1F	nt	nt	1%	nt	nt	10%
COc1ccc(Cl)cc1NC(=O)CSc1nnc(C2CC2)n1N	nt	nt	1%	nt	nt	-7%
Cc1c(N)cccc1Cl	-6	6%	0%	nt	-9	6%
Cc1ccccc1NC(=O)NCc1ccccn1	nt	nt	7%	nt	nt	-5%
O=C(C1CCC1)N1CCN(c2ccc(Cl)cc2)CC1	12*	11%	-1%	-7%	14	-10%
Cc1c(C(=O)N(C)C)sc2c1c(=O)n(-c1ccc(Cl)c(Cl)c1)c(=O)n2CC(=O)Nc1ccc(Br)cc1F	2	nt	nt	nt	-9	nt
CCc1ccc(OC(C)c2nc(-c3ccc(-n4cccc4)cc3)no2)cc1 (stereo not drawn)	nt	nt	1%	nt	nt	nt
SMILES	Cycloheximide cs	Giardia FBPA inh	TbPYK inhibitor	LmPK inhibitor	Shiga toxin inh	RE007 growth inh
O=C(Nc1cccnc1)Nc1cccc([N+](=O)[O-])c1	-1	9%	-2%	-1%	22	-7%
Cc1cc(C)c2cc(C(=O)Nc3ccccc3)[nH]c2c1	42*	-22%	-12%	1%	72*	6%
CC(C)C[C@H](NC(=O)OC(C)(C)C)c1nnc(SCc2cccc(F)c2)o1	9	-15%	-6%	4%	27*	1%
CCOC(=O)N1CCN(CC(=O)c2ccc(O)c(C)c2O)CC1	31*	1%	5%	-2%	33	-17%
CCOc1ccc(C2C(C(=O)c3cccs3)=C(O)C(=O)N2CCN2CCOCC2)cc1 (stereo not drawn)	28*	-1%	1%	2%	25*	1%
O=C(Nc1nc(-c2ccc(-c3ccccc3)cc2)cs1)C1=COCCO1	7	9%	-5%	3%	10	-13%
CCCCN(CC)C(=O)c1ccc2c(c1)NC(=O)c1ccccc1S2	nt	nt	2%	nt	nt	nt
CC1=CCC(/C=N\Nc2nnc3c(n2)[nH]c2ccccc23)CC1 (stereo not drawn)	76*	6%	nt	-10%	55*	nt
CCc1noc(C)c1C(=O)Nc1ncc(C)s1	19*	-2%	1%	-2%	41*	-2%
CCOC(=O)c1[nH]c2c(c1-c1ccccc1)C(=O)CC(c1ccccc1)C2 (stereo not drawn)	41*	5%	5%	3%	54*	1%
O=C(NCc1ccccc1F)c1ccc2c(c1)OCO2	24	-1%	-3%	-2%	55	6%
Cc1ccc(N=C2NC(=O)/C(=C/c3cccn3C)S2)cc1	37*	-6%	-4%	-1%	79*	0%
COc1cc(CNc2ccc3c(c2)CCC3)cc(OC)c1O	30*	?	-4%	-1%	63*	13%
COc1cccc(/C=N/NC(=O)CC(C)O)c1OC/C=C/c1ccccc1 (stereo not drawn)	4	-3%	3%	-3%	23	1%
O=C1C[C@@H](c2ccc(O[C@@H]3O[C@H](CO)[C@@H](O)[C@H](O)[C@H]3O)cc2)Oc2cc(O)ccc21	20*	4%	2%	-3%	+	5%
COc1ccc(NC(=O)Nc2cc(C)ccc2F)cc1OC	18*	6%	-11%	-6%	41*	9%
CCn1c(C)c(CS(=O)(=O)c2ccccc2)[nH]c1=O	34*	1%	-29%	9%	108	-2%
CCOc1ccc2nc(NC(=O)CN3CCOCC3)sc2c1	37*	-3%	-7%	0%	87*	17%
Cc1cccc(NC(=O)Cn2cc(C(=O)C3CC3)c3ccccc32)c1C	-3	5%	-1%	-2%	19	1%
CCN(CC)S(=O)(=O)c1cc(C(=O)Nc2ccccc2[N+](=O)[O-])ccc1Cl	27*	-1%	-6%	3%	41*	-1%
C/C(=N/NC(=O)c1ccc(C)s1)c1cccc(NC(=O)COc2ccc(Cl)cc2Cl)c1	1	5%	4%	-3%	6	-10%
